Bioassay records: PubChem BioAssay, National Center for Advancing Translational Sciences (NCATS)
The list is not random: actives were taken first. Their share in the collection is about 21%.
CHX counter-1: affects cycloheximide protein synthesis inhibition readout, counter-screen. cell reporter, cycloheximide protein synthesis inhibition counterscreen. max response, %. 300,000 tested, 12% active; in the data active = max response mostly above about 13%, no sharp cut-off; inactive = mostly below about 14%; also: read at 38.3 µM for the half of the compounds with a filed dose; 0% is about no effect
Pf growth 96h: inhibits malaria parasite growth, 96 h; P. falciparum luciferase reporter growth, 96 h; Potency, µM (doses to about 28.7 µM), inactives show top-dose activity change, negative = inhibition, usual class: inhibitors; 320,000 tested, 6.9% active; also: potency is read from the fitted curve at half-maximal effect; % is scaled to controls: 0 for no effect and ±100 for the full control effect
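Plates of compound plus infected erythrocytes (2% hematocrit, 0.05% parasitemia final) incubate 96 hours, 37 C, 5% CO2. Detection reagent added; reduced luminescence from the parasites' luciferase reporter flags inhibition.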
Shiga inhibitor: Shiga toxin inhibition; Vero cells, Shiga toxin protein synthesis inhibition reporter; inhibition, % at 38.7 µM; 290,000 tested, 9.2% active; in the data active = inhibition mostly above about 28%, no sharp cut-off; inactive = mostly below about 43%; also: 0% is about no effect
Pf growth 48h: inhibits P. falciparum growth in the first generation, 48 h. P. falciparum luciferase growth in erythrocytes, 48 h. Potency, µM (top dose mostly 28.7 µM), for the others: at the top dose activity change, negative = inhibition, most hits filed as inhibitors. 310,000 tested, 5.9% active. AID 504832; also: potency is read from the fitted curve at half-maximal effect; % is scaled to controls: 0 for no effect and ±100 for the full control effect
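Luciferase-expressing P. falciparum in infected erythrocytes (2% hematocrit, 0.1% parasitemia final) in RPMI 1640/0.5% Albumax were exposed to compound for 48 hours at 37 C, 5% CO2; growth read as luminescence.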
CHX counter-2: counter-screen for Shiga toxin inhibitors: cycloheximide protein synthesis block | shares compounds with Shiga inhibitor | Cycloheximide counterscreen, protein synthesis reporter, Shiga toxin assay | Potency, µM (series often up to 38.3 µM), inactives show at the top dose activity (activation), hits mostly activators | 510 tested, 3% active; calls by dose curve; also: potency is read from the fitted curve at half-maximal effect; 0% is about no effect
* marks the source's active call; other numbers are inactive results; ? = inconclusive; · = not tested or not shown; ! = repeats disagree; [ ] = remark or other dose. Unless noted, calls follow the shape of the dose curve; as a rule, active = well fitted inhibition curve with a large enough effect; inconclusive = small, poorly fitted or top-dose-only effect, or another doubt; inactive = no such curve, though single readings can be large or run the other way.

SMILES	CHX counter-1	Pf growth 96h	Shiga inhibitor	Pf growth 48h	CHX counter-2
Cc1ccc(S(=O)(=O)N2CCCCC2)cc1NC(=O)c1ccccn1	-2	0%	-6	0%	·
CCCCC1(C)Nc2ccccc2-c2nc3ccccc3n21 (stereo unspecified)	13	1.3µM*	84*	2.1µM*	22µM*
Cc1ccccc1-n1cnc2cc(NCc3cccs3)ccc21	12	?	45	?	·
Cc1ccc(/C(O)=C2\C(=O)C(=O)N(c3cc(C)on3)C2c2cccc(Br)c2)cc1 (stereo unspecified)	2	143%	39*	2%	-3%
COc1ccc(C2C(C#N)=C(C)NC3=C2C(=O)CC(C)(C)C3)c(OC)c1 (stereo unspecified)	-3	-17%	43*	-28%	-2%
Cc1c(NC(=O)c2ccc3c(c2)OCO3)cccc1-c1nc2ccccc2o1	8	-29%	39*	8%	4%
CC(=O)Nc1ccc(OC(C)=O)cc1	·	-14%	·	-3%	·
O=S(=O)(c1ccsc1)N1CC=C(c2ccccc2)CC1	2	-13%	35*	-19%	?
COc1ccc(C/C(O)=C(\C#N)c2nc3ccccc3s2)cc1	1	0%	34*	3%	-3%
Cc1cc(OCC(=O)NCc2ccccn2)cc(C)c1Br	2	?	47*	14%	6%
O=C(COc1ccc2ccccc2c1)NCC1CCCO1 (stereo unspecified)	-2	-26%	39*	44%	3%
CCOc1cccc(-c2nnc3sc(-c4cc(OC)c(OC)cc4OC)nn23)c1	-3	35%	-1	1%	·
O=C(CN1CCN(Cc2cccc(F)c2)CC1)Nc1ccccc1F	-2	23%	-4	-9%	·
O=C(COC(=O)c1cccnc1Cl)c1ccc(OC(F)F)cc1	11	26%	-11	18%	·
Cc1cc(C(=O)CS(=O)(=O)c2ccc(F)cc2)cc(C)c1O	10	59%	34*	66%	?
CC(C)C(=O)N(Nc1nc2ccccc2s1)C(=O)C(C)C	-2	-27%	-6	25%	·
COc1ccc(-n2sc3c(c2=S)-c2cc(OC)ccc2NC3(C)C)cc1	1	?	-6	?	·
Cc1nn(C2CCCCC2)c(N)c1-c1ccccc1	-2	?	33*	7%	3%
Clc1nssc1=Nc1ccc(Br)cc1	11	-27%	59*	17%	5%
CCn1ccc(C(=O)NC2=NCCS2)n1	17	44%	31*	42%	6%
COCCN(C(=O)COC(=O)CCSc1ccc(F)cc1)c1c(N)n(Cc2ccccc2)c(=O)[nH]c1=O	·	27%	·	?	·
C#Cc1ccc([C@@H]2C=C(C(=O)O)O[C@H](OCc3ccc(CO)cc3)C2)cc1	5	44%	-13	30%	·
Cc1ccccc1C(=O)Nc1ccc(CN2CCOCC2)cc1	8	92%	2	-11%	·
COc1ccc(NC(=O)CN(C)S(=O)(=O)c2ccc(Br)s2)cc1OC	3	8%	34*	5%	1%
COc1ccc(/C=C/C(=O)c2cc(Br)ccc2O)cc1OC	-3	?	9	-24%	·
SMILES	CHX counter-1	Pf growth 96h	Shiga inhibitor	Pf growth 48h	CHX counter-2
CCOC(=O)C1CCN(C(=O)c2ccc(S(=O)(=O)Nc3ccccc3Cl)cc2)CC1	·	-6%	·	-12%	·
O=C(NCc1ccco1)c1ccccc1NS(=O)(=O)c1cccs1	-2	?	13	8%	·
Oc1c(N=NC(=S)Nc2ccccc2F)c2ccccc2n1Cc1ccccc1F	-4	-45%	18	?	·
Cc1cc2nc(CCN3CCOCC3)n(S(=O)(=O)c3ccc(C(C)(C)C)cc3)c2cc1C	12	21%	38*	?	?
CCOC(=O)CN1C(=O)C2(OCCCO2)c2cc(Br)ccc21	-1	?	-4	-6%	·
Cc1cc(NC(=O)/C=C/c2ccc(Br)cc2)no1	7	?	56*	?	?
C/C1=C\[C@@H](O)C(C(C)C)C(OC(=O)c2ccc(O)cc2)C/C(C)=C/CC1 (stereo partly specified)	4	·	24*	·	?
Cn1c2cc(C#N)sc2c2cnn(Cc3ccccc3F)c(=O)c21	-8	·	-14	·	·
CC(=O)c1cccc(NC(=O)/C(=C/c2ccco2)NC(=O)c2ccco2)c1	2	2%	27*	2%	6%
Cc1ccc2c(CN3CCCCC3C)cc(=O)oc2c1C (stereo unspecified)	5	?	40*	?	-1%
O=C(CC1S/C(=N/N=C/c2cccs2)NC1=O)Nc1ccc(Cl)c(Cl)c1 (stereo unspecified)	-7	?	-10	17%	·
CCOC(=O)c1ccc(N/C=C/C(=O)c2ccc(OC)c(OC)c2)cc1	14	-10%	58*	-12%	3%
O=C(Cc1c[nH]c2ccccc12)NCc1ccc(Cl)cc1	10	57%	30*	2%	7%
CCc1ccc2oc(C(=O)NC3CCS(=O)(=O)C3)cc(=O)c2c1 (stereo unspecified)	-3	-5%	-5	34%	·
O=C(CCC(=O)N1CCc2ccccc21)Nc1ccccc1	2	·	11	4%	·
CC1=C([N+](=O)[O-])C(c2ccccc2)NC(=O)N1 (stereo unspecified)	-6	?	·	6%	·
COc1cc(SC)ccc1C(=O)NCCOc1ccc(C)c(C)c1	3	-93%	-5	-23%	·
CC(C)CCN(C(=O)c1cc(=O)[nH]c2ccccc12)c1c(N)n(Cc2ccccc2)c(=O)[nH]c1=O	·	-54%	·	?	·
Cc1cc(Cl)ccc1OCCCC(=O)Nc1ccc(S(=O)(=O)Nc2ncccn2)cc1	-3	113%	5	13%	·
O=C(NC1CCCCC1)c1cccc(S(=O)(=O)N2CCCCC2)c1	-2	4.1µM*	71*	9%	-4%
Cc1cc(C)nc(SCC(=O)Nc2cc(C)on2)n1	10	-14%	119*	16%	-1%
COc1ccc(C(C(=O)NC2CCCCC2)N(C(=O)c2snc(C(N)=O)c2N)c2ccc(OC)cc2OC)cc1 (stereo unspecified)	-4	27%	-4	?	·
CCOc1ccc(C(=O)OCC(=O)N2CC(C)OC(C)C2)cc1OCC (stereo unspecified)	8	17%	12	-8%	·
COC(=O)c1ccc(C)c(NC(=O)CCSc2ccc(Cl)cc2)c1	10	-9%	100*	-1%	-3%
CC(=O)c1ccc(NC(=O)CCNC(=O)c2ccccc2Cl)cc1	-2	3%	-8	-5%	·
COc1ccccc1NC(=O)Nc1cc(F)ccc1F	16	-26%	132*	18%	?
CCc1ccc(C(=O)c2oc3nc(C)cc(C)c3c2N)cc1	16	-22%	51*	?	?
CCN(CC)S(=O)(=O)c1ccc(C(=O)NCCc2ccccn2)cc1	11	21%	45*	-9%	3%
O=C(NCCc1c[nH]c2ccccc12)C(F)(F)F	10	38%	43*	0%	-1%
